Results from the supplement of paper PMC12297408.
Where “and” joins values, the source holds several entries; their conditions need not be identical. Equal values may be shown once. Where a name gives a salt, the structure may show the parent alone. Unmarked numbers belong to inactive results.

Tested on: Plasmodium falciparum NF54/iGP1_RE9H ulg8 stage V gametocytes
Assay: gametocyte viability (luciferase signal relative to DMSO control) (% of DMSO control); higher = less gametocytocidal activity, active = 50 or less
Settings: exposure time: 72 h
How it was run: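 NF54/iGP1_RE9Hulg8 stage V gametocytes (day 12; ~2.5% gametocytemia, 3% hematocrit) were incubated with compounds at 10 µM or 1 µM final, in one well each, for 72 h at 37 °C in medium with 0.5% Albumax II. Luminescence after D-luciferin addition was read on an IVIS Lumina II. Viability refers to the mean of plate DMSO vehicle wells.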

SMILES | gametocyte viability (concentration: 1 µM) | gametocyte viability (concentration: 10 µM)
Cc1ccc([N+](=O)[O-])cc1S(=O)(=O)N(C)/N=C/c1cnc2ccc(Br)cn12 | 94.9 | 101
Cn1c(Nc2ccc(C(F)(F)F)cc2)nc2cc(Oc3ccnc(-c4ncc(C(F)(F)F)[nH]4)c3)ccc21 | 103 | 104
Nc1nc2ncnc-2c[nH]1 [2-Aminopurine] | 97.6 | 103
O=C(O)c1ccc2c(c1)nc(Nc1cccc(Cl)c1)c1ccncc12 | 101 | 107
COc1cc(OC)c(/C=C/S(=O)(=O)Cc2ccc(OC)c(NCC(=O)O)c2)c(OC)c1 | 93.4 | 101
Cc1ccc(-n2nc(C(C)(C)C)cc2NC(=O)Nc2ccc(OCCN3CCOCC3)c3ccccc23)cc1 [BIRB 796 (Doramapimod)] | 96 | 98.8
O=S(=O)(NCCNC/C=C/c1ccc(Br)cc1)c1cccc2cnccc12 | 99 | 93.1
O=c1c(-c2ccc(O)cc2)coc2cc(O)cc(O)c12 [Genistein] | 95.5 | 83.9
Cn1cc(C2=C(c3cn(CCCSC(=N)N)c4ccccc34)C(=O)NC2=O)c2ccccc21 [Ro 31-8220 mesylate] | 123 | 78.9
O=C(O)c1cc(NCc2cc(O)ccc2O)ccc1O [2-Hydroxy-5-(2,5-dihydroxybenzylamino)benzoic acid] | 103 | 109
O=C1C(c2c(O)[nH]c3ccccc23)=Nc2ccccc21 [Indirubin] | 104 and 100 | 113 and 97.3
O=C1NC(=O)/C(=C/c2ccc3c(c2)OC(F)(F)O3)S1 | 103 | 106
COc1cccc(-c2cc(=O)c3ccccc3o2)c1N | 97.3 and 93.2 | 64.5 and 69.7
O=C(NOCC1CC1)c1ccc(F)c(F)c1Nc1ccc(I)cc1Cl | 93.2 | 98.6
CCN(CC)CCNC(=O)c1c(C)[nH]c(/C=C2\C(=O)Nc3ccc(F)cc32)c1C [Sunitinib Malate (Sutent)] | 102 | 80.7
Cc1cccc(-c2[nH]c(C(C)(C)C)nc2-c2ccc3nccnc3c2)n1 | 94.4 | 91.7
Cc1ccc(Nc2nccc(N(C)c3ccc4c(C)n(C)nc4c3)n2)cc1S(N)(=O)=O [Pazopanib HCl] | 98 | 109
Cc1ccc(NC(=O)c2ccc(CN3CCN(C)CC3)cc2)cc1Nc1nc(-c2cccnc2)cs1 [Masitinib (AB1010)] | 104 | 80.3
C=CC(=O)Nc1cc2c(Nc3ccc(F)c(Cl)c3)ncnc2cc1OCCCN1CCOCC1 [CI-1033 (Canertinib)] | 97.8 | 100
NCCNS(=O)(=O)c1cccc2cnccc12 | 105 | 107
O=c1c(-c2ccc(O)cc2)coc2cc(O)ccc12 [Daidzein] | 116 | 109
CC(C)c1cnn2c(NCc3ccccc3)cc(NCCCCCCN)nc12 | 102 | 86.5
